In the library only some 5.2% were active in any assay of this set; here they are far more common.
FBPA coupling cs = inhibits coupling enzyme system, counter-screen for aldolase hits. actives 0.67% (n = 290,000). coupling enzyme system counterscreen, AmpLite Red fluorescence. AID 2472. activity change, negative = inhibition, % at 58.2 µM, hits read low; in the data active means activity change below about -30%
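First, compound is pin-transferred into glyceraldehyde-3-phosphate coupling-enzyme reagent at 57.5 uM final and held 10 min at RT. Next, substrate, coupling system and AmpLite Red are added. After 20 min RT, fluorescence (525/598 nm) is read.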
Tau fibril FP = inhibitors of human tau fibril formation; P10636; K18 P301L tau heparin fibrillization, Alexa594 FP, 6 h; Potency, µM (titrated, usually from 57.7 µM), for inactives: top-dose activity, negative = inhibition, usual class: inhibitors; actives 0.39% (n = 280,000); AID 1468; further: potency means the concentration at half of the fitted maximal effect; nearly all actives have a fitted effect of over 55% in size
Target sequence (P10636 561-689 P618L limits assumed): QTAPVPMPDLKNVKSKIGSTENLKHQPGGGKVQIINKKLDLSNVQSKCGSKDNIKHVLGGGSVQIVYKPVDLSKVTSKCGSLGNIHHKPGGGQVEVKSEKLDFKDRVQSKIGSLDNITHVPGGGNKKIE
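Human tau K18 […] P301L fragment, 15 uM unlabeled plus 0.24 uM Alexa 594-labeled tau (final), with compound and 20 uM heparin in 100 mM sodium acetate pH 7; 6 hr at 37 C, then Alexa 594 FP read.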
Sfp inh = Sfp phosphopantetheinyl transferase inhibition; Potency, µM, for inactives: largest response in the series, negative = inhibition, usual class: inhibitors; actives 3.5% (n = 310,000); Biochemical Sfp PPTase activity, qHTS;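 further: the enzyme is Sfp with the accession as filed and its product quenches rhodamine fluorescence; potency means the concentration at half of the fitted maximal effect; 0% = enzyme reaction without inhibitor and -100% = no enzyme wells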
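Fluorescence-quenching assay with 15 nM Sfp, 5 uM rhodamine-CoA and 12.5 uM BHQ-2-labelled ybbR peptide in pH 7.6 Hepes/MgCl2 buffer. Enzyme was pre-incubated with compound for 15 min at room temperature. Rate was taken from the 30-min fluorescence change (525/598 nm).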
Tau fibril ThT = inhibitors of human tau fibril formation, thioflavin T binding | Potency, µM (doses to about 57.4 µM), for the others: at the top dose activity, negative = inhibition, usual class: inhibitors | actives 2.1% (n = 270,000) | recombinant tau K18 P301L, heparin-induced fibrillization, ThT fluorescence | P10636 | AID 1460; further: potency means the concentration at half of the fitted maximal effect; nearly all actives have a fitted effect of over 55% in size
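In this qHTS, human K18 P301L tau is incubated with compound and heparin for 6 hr at 37 C, and Thioflavin T fluorescence then reports fibril load.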
Tau fluor cs = counter-screen for tau fibril formation inhibitors; actives 0.93% (n = 280,000); AID 1463; Potency, µM (titrated, usually from 57.7 µM), for inactives: at the top dose activity change, negative = decrease; tau K18 P301L Alexa594 fluorescence, heparin fibrillization; further: potency means the concentration at half of the fitted maximal effect; nearly all actives have a fitted effect of over 55% in size
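Human tau K18 P301L (15 uM unlabeled, 0.24 uM Alexa 594-labeled) in 100 mM sodium acetate pH 7 with 20 uM heparin, 6 hr at 37 C. ThT 30 uM added, 1 hr ambient; Alexa 594 FP and total fluorescence read at 555/632 nm.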
An asterisk follows results filed as active; ? = inconclusive; . = no result shown; [ ] = dose if it differs, or a comment. Unless noted, the call rests on the fitted dose curve; in most records, active means well fitted curve in the direction sought with a large enough effect; inconclusive means small, poorly fitted or top-dose-only effect, or another doubt; inactive means no such curve, though single readings can be large; an effect the other way counts as inactive or inconclusive. Unless noted, on the % scale 0 is the no-effect control and ±100 the full control effect.

SMILES	FBPA coupling cs	Tau fibril FP	Sfp inh	Tau fibril ThT	Tau fluor cs
O=C(CSc1nnc(CNC(=O)c2ccco2)o1)Nc1ccccc1F	.	.	40µM*	.	.
Cc1[nH]oc(=O)c1N=Nc1ccccc1	4	?	-22%	25µM*	-16%
O=C(O)CCCN1C(=O)/C(=C\c2ccccc2OCc2ccccc2)SC1=S	9	.	1%	.	.
C/C=C\C=C/C(=O)Nc1cccc(C2=NOC3(C2)C[C@@H](C(N)=O)N(C(=O)/C=C/CC)C3)c1 (stereo partly specified)	0	-7%	14µM*	-17%	1%
COc1ccc(-n2c(=S)[nH]c3[nH]ncc3c2=O)cc1	-5	-2%	50µM*	-4%	0%
CC(=O)c1c(C)[nH]c(C(=O)Nc2nc(-c3ccc(-c4ccccc4)cc3)cs2)c1C	-4	40µM*	-17%	2%	?
COc1ccccc1-c1cn[nH]c1-c1ccc(OCc2ccc([N+](=O)[O-])cc2)cc1O	7	?	15%	4%	-24%
Nc1nc(-c2c[nH]c3ccccc23)cs1	-9	?	22µM*	16µM*	16µM*[quencher]
Cc1nc(N2CCCCC2)c2c(-c3cccs3)csc2n1	11	-16%	56µM*	-7%	-16%
Cc1ccc(NC(=O)CCn2cnc3onc(-c4ccc(F)cc4)c3c2=O)c(Br)c1	.	?	.	0%	-29%
Cc1ccc(C)c(NC(=O)CSc2cn(CC(=O)N3CCCC3)c3ccccc23)c1	.	2%	.	-1%	-1%
CC1=C(Nc2ccc(C(=O)O)cc2)C(=O)c2ccccc2C1=O	-12	.	-1%	.	.
C=CCn1c(SCC(N)=O)nc2scc(-c3ccc(C)o3)c2c1=O	0	0%	22µM*	?	-15%
CC(=O)C(Sc1nc(N(C)C)nc(N(C)C)n1)C(=O)Nc1ccccc1 (stereo unspecified)	6	-15%	-11%	?	-22%
N#C/C(C(=O)c1ccccc1)=C1/SC=C(N)N1c1ccccc1	-11	?	35µM*	28µM*	-29%
CCC(C)NCCCOc1ccc(C)cc1OC (stereo unspecified)	3	-7%	-6%	3%	-1%
CCCCOc1ccccc1C(=O)N(Cc1sccc1C)C1CCS(=O)(=O)C1 (stereo unspecified)	.	-7%	.	-7%	-13%
Cc1cc(OI)c(C(C)C)cc1-c1cc(C(C)C)c(OI)cc1C	-7	-4%	56µM*	-5%	-7%
COc1cccc(-c2nnc3sc(CN4CCCCC4)cn23)c1	.	8%	.	10%	7%
CCc1nnc(NC(=O)CSc2nc(-c3ccc(OC)cc3)ns2)s1	2	-8%	5%	-2%	-1%
CCOc1ccccc1C(=O)NCc1ccc2c(c1)CCN2C(C)=O	.	3%	.	-9%	6%
Cc1cc(C)nc(Nc2ccc(N3CCOCC3)cc2)n1	-13	1%	-29%	?	-13%
COc1ccc(C(=O)/C=C/c2ccc(N(C)C)cc2)c(OC)c1	0	-3%	-18%	?	14µM*[quencher]
COC(=O)c1ccc(-c2ccc(/C=N/NC(=O)CC3(C)OCCCO3)o2)cc1	-1	-1%	50µM*	?	-3%
C/C(CCc1oc2ccc(Cl)cc2c1-c1ccc(C)o1)=N\O	-4	-15%	16µM*	?	?
SMILES	FBPA coupling cs	Tau fibril FP	Sfp inh	Tau fibril ThT	Tau fluor cs
Cc1cc(-n2c(C)nc3ccccc3c2=O)ccc1NC(=O)c1ccc(C)c([N+](=O)[O-])c1	.	-1%	.	-17%	-8%
COc1cccc(N2CCN(C(=O)c3ccc(=O)oc3)CC2C)c1 (stereo unspecified)	15	-4%	35µM*	?	-15%
Cc1cc(O)c(C=O)c(O)c1C(=O)O	-2	-12%	-7%	?	-17%
CCC(=O)N1c2ccccc2CC1C(=O)NCCc1ccc(OC)cc1OC (stereo unspecified)	.	?	.	5%	-3%
COc1cc(/C=C/c2ccc3cccc(OC)c3n2)c(OC(C)=O)c([N+](=O)[O-])c1	0	?	13%	2.8µM*	?
COc1cccc(CNC(=O)CN2C(=O)N(c3c(C)cccc3C)S(=O)(=O)c3ccccc32)c1OC	.	-4%	.	7%	-16%
Cc1ccc2cc(CN(CC3CCCO3)C(=S)NCc3ccco3)c(=O)[nH]c2c1C (stereo unspecified)	-3	8%	32µM*	-10%	-2%
S=c1[nH]cnc2sc(Nc3ccccc3)nc12	-8	?	2.2µM*	?	-23%
O=[N+]([O-])c1ccc(-c2csc(N3CCc4ccccc4C3)n2)cc1	-2	11%	10%	5µM*	?
COc1ccc(S(=O)(=O)NCCSCc2ccco2)cc1OC	4	-2%	28µM*	?	-12%
O=C(NCCc1ccccc1)c1cnc2sc(N3CCCCC3)nn2c1=O	.	-2%	.	-4%	-5%
CC(=O)c1ccc(NC(=O)CCc2c(C)nn(-c3ccc4nncn4n3)c2C)cc1	.	-2%	.	-5%	0%
Cc1ccc(NC(=O)COc2cccc(/C=C3\SC(=S)N(CCC(=O)O)C3=O)c2)cc1Cl	10	-1%	-19%	13µM*	-13%
CCn1c(SCC(=O)NCc2ccco2)nc2c(c1=O)SC(C)C2 (stereo unspecified)	6	-3%	40µM*	-3%	5%
CCN1C(=O)[C@H]2[C@@H]3[C@H](O)[C@H](O)CC(=O)[C@H]3CC[C@H]2C1=O	1	-3%[11.6 µM]	24%	-6%[11.5 µM]	-1%[11.6 µM]
Cc1cc(C)n2[nH]c(=O)c(N=Nc3ccc(S(N)(=O)=O)cc3)c2n1	0	-1%	21%	?	-2%
CCN1/C(=C/C=C/c2oc3ccc(-c4ccccc4)cc3[n+]2CC)Oc2ccc(-c3ccccc3)cc21	-1	?	11µM*	?	4µM*[fluorescent]
CN1CCN(C(=S)Nc2ccc(S(N)(=O)=O)cc2)CC1	-2	2%	22µM*	-4%	2%
COC(=O)[C@H]1C(OC)[C@@H](OC(=O)c2cc(OC)c(OC)c(OC)c2)C[C@@H]2CN3CCc4c([nH]c5cc(OC)ccc45)[C@H]3C[C@H]21 (stereo partly specified)	-13	?	-3%	10µM*	?
OCCNCCOc1ccccc1-c1ccccc1	1	2%	2%	0%	-3%
